About 83,000 compounds went through this panel and 20% of them were active in at least one assay; those are over-represented in the sample as a whole.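 96-well plates, one dose, 48 hours. Percent growth reported; active if below 10.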 Active and inactive are the calls of the source.
How the values were obtained:
Test in all cases: NCI-60 one-dose screen, 48 h (100 = growth as untreated, 0 = no growth, -100 = all killed)
NCI-H23 lung = details: 10 µM unless noted
NCI-H226 lung = details: 10 µM unless noted
NCI-H322M lung = details: 10 µM unless noted
HOP-62 NSCLC = details: 10 µM unless noted
NCI-H460 lung = details: 10 µM unless noted
A549/ATCC NSCLC = details: 10 µM unless noted
786-0 renal = details: 10 µM unless noted
COLO 205 colon = details: 10 µM unless noted
DU-145 prostate = details: 10 µM unless noted
K-562 leukemia = details: 10 µM unless noted
MALME-3M melanoma = details: 10 µM unless noted
MDA-MB-231 breast = details: 10 µM unless noted
RXF 393 renal = details: 10 µM unless noted
SF-268 CNS = details: 10 µM unless noted
SF-295 CNS = details: 10 µM unless noted
SF-539 CNS = details: 10 µM unless noted
UACC-257 melanoma = details: 10 µM unless noted
M14 melanoma = details: 10 µM unless noted
HOP-92 NSCLC = details: 10 µM unless noted
NCI-H522 lung = details: 10 µM

Measured: growth

O=C(COc1ccc(/C=C2\Cc3ccccc3C2=O)cc1)c1ccc(Cl)cc1
inactive: NCI-H23 lung 89.2% | NCI-H226 lung 97.5% | NCI-H322M lung 123% | HOP-62 NSCLC 101% | NCI-H460 lung 101% | A549/ATCC NSCLC 99.6% | 786-0 renal 102% | COLO 205 colon 117% | DU-145 prostate 117% | K-562 leukemia 92.9% | MALME-3M melanoma 124% | MDA-MB-231 breast 82.2% | RXF 393 renal 121% | SF-268 CNS 120% | SF-295 CNS 121% | SF-539 CNS 101% | UACC-257 melanoma 100% | M14 melanoma 104%

COc1ccc(CCN2C(=O)CCC3=C2CCCC3=O)cc1OC
inactive: NCI-H23 lung 98.2% | NCI-H226 lung 105% | NCI-H322M lung 98% | HOP-62 NSCLC 95.3% | NCI-H460 lung 106% | HOP-92 NSCLC 78.2% | A549/ATCC NSCLC 106% | 786-0 renal 108% | COLO 205 colon 88.6% | K-562 leukemia 106% | MALME-3M melanoma 91.7% | MDA-MB-231 breast 89.9% | RXF 393 renal 113% | SF-268 CNS 136% | SF-295 CNS 112% | SF-539 CNS 103% | M14 melanoma 99.1%

O=C1NC(=O)/C(=C/c2ccc(Cl)cc2Cl)N1
inactive: NCI-H23 lung 91.2% | NCI-H226 lung 99.4% | NCI-H322M lung 104% | HOP-62 NSCLC 99.1% | NCI-H460 lung 109% | A549/ATCC NSCLC 101% | 786-0 renal 109% | COLO 205 colon 100% | DU-145 prostate 117% | K-562 leukemia 104% | MALME-3M melanoma 100% | MDA-MB-231 breast 110% | RXF 393 renal 120% | SF-268 CNS 103% | SF-295 CNS 114% | SF-539 CNS 103% | UACC-257 melanoma 108% | M14 melanoma 121%

Cc1cc(C(=O)Nc2ccc3cc(CN4CCOCC4)ccc3n2)c(C)n1-c1ccccc1
inactive: NCI-H23 lung 12.7% | NCI-H226 lung 21.9% | NCI-H322M lung 94.2% | HOP-62 NSCLC 36% | NCI-H460 lung 59.3% | A549/ATCC NSCLC 28% | 786-0 renal 56.7% | COLO 205 colon 40.5% | DU-145 prostate 70.2% | K-562 leukemia 27% | MALME-3M melanoma 11.4% | MDA-MB-231 breast 70.9% | RXF 393 renal 96.3% | SF-268 CNS 77% | SF-295 CNS 11.7% | SF-539 CNS 59.1% | M14 melanoma 13.5%
active: UACC-257 melanoma -12.7%

COc1ccc(-c2c3c(N)nc(-c4ccncc4)nc3nc3c2c(C)nn3-c2ccccc2)cc1
active: SF-539 CNS -40%
inactive: NCI-H23 lung 59.9% | NCI-H226 lung 74% | NCI-H322M lung 74.3% | HOP-62 NSCLC 62.6% | NCI-H460 lung 23.4% | HOP-92 NSCLC 51.4% | A549/ATCC NSCLC 30.8% | 786-0 renal 72.6% | COLO 205 colon 38.6% | DU-145 prostate 82% | MALME-3M melanoma 76% | MDA-MB-231 breast 67.6% | RXF 393 renal 69.4% | SF-268 CNS 54% | SF-295 CNS 58.7% | M14 melanoma 69.1%

COc1cccc(N2CCN(c3cccc(C)n3)CC2)c1
inactive: NCI-H23 lung 103% | NCI-H226 lung 105% | NCI-H322M lung 103% | HOP-62 NSCLC 87.7% | NCI-H460 lung 117% | A549/ATCC NSCLC 95.6% | 786-0 renal 99.6% | COLO 205 colon 123% | DU-145 prostate 106% | K-562 leukemia 85.2% | MALME-3M melanoma 102% | MDA-MB-231 breast 101% | RXF 393 renal 76.4% | SF-268 CNS 129% | SF-295 CNS 83.2% | SF-539 CNS 101% | UACC-257 melanoma 97.7% | M14 melanoma 89.9%

COc1ccc2nc(N/N=C(\C)c3ccccn3)cc(C)c2c1
inactive: NCI-H23 lung 19.8% | UACC-257 melanoma 16.7%
active: NCI-H226 lung -49.5% | NCI-H322M lung 8.51% | HOP-62 NSCLC 2.82% | NCI-H460 lung -68% | NCI-H522 lung -20.8% | 786-0 renal -89.7% | COLO 205 colon -78.2% | K-562 leukemia -51.5% | MALME-3M melanoma -24% | MDA-MB-231 breast -63.1% | SF-268 CNS -2.13% | SF-295 CNS -81.2% | SF-539 CNS -90.6%

C[C@@H]1CN(c2nc3c(cc2F)c(=O)c(C(=O)O)cn3C(C)(C)C)C[C@H](C)N1
inactive: NCI-H23 lung 95.2% | NCI-H226 lung 91% | NCI-H322M lung 93.7% | HOP-62 NSCLC 98.5% | NCI-H460 lung 107% | A549/ATCC NSCLC 99.9% | 786-0 renal 112% | COLO 205 colon 110% | DU-145 prostate 114% | K-562 leukemia 90.8% | MALME-3M melanoma 91.3% | MDA-MB-231 breast 88.4% | SF-268 CNS 114% | SF-295 CNS 96.5% | SF-539 CNS 107% | UACC-257 melanoma 91.2%
active: RXF 393 renal -17.3%

O=C(Nc1nn2c(-c3cc(C(F)(F)F)cc(C(F)(F)F)c3)nnc2s1)C1CCCC1
active: NCI-H23 lung -2.97% | NCI-H226 lung 9.1% | NCI-H322M lung 4.33% | HOP-62 NSCLC 8.91% | NCI-H460 lung 3.63% | HOP-92 NSCLC -24.2% | A549/ATCC NSCLC 7.1% | COLO 205 colon -82.5% | K-562 leukemia 6.69% | MDA-MB-231 breast -32% | SF-295 CNS 1.49% | UACC-257 melanoma 4.69% | M14 melanoma 7.59%
inactive: DU-145 prostate 33.1% | MALME-3M melanoma 10.4% | SF-268 CNS 28.4% | SF-539 CNS 12.8%

Source: PubChem BioAssay (NCI)
